“And” between values parts separate entries of the source, which are not always exact repeats. Identical values can stand only once. The whole screen tested about 6,400 compounds, of which about 610 (9.5%) were called active. Rule as the data show it: active = activity change below about -70%; inconclusive = no clear call, values can overlap the other calls; inactive = above that. The list comes from a sample in which actives are over-represented; it also holds similar structures and randomly drawn compounds. Some structures have more than one record in an assay (separate samples or runs), and their calls can disagree.

A short description of the test: T. gondii ME49Luc in HeLa cells, luciferase assay, 72 h, no IFN-y (AID 1259421). As to conditions: stronger effect = lower value, concentration not given here.
On to `Cc1c(I)c(=O)n(-c2ccccc2)n1C`, for which the activity change, negative = inhibition was 9.68% (inactive). For `CCCCCCCCCCCC[C@H](C(=O)O)[C@@H](C)C(=O)O`, the activity change, negative = inhibition is 2.19% (inactive). Turning to `CCCc1nc(C(C)(C)O)c(C(=O)OCc2oc(=O)oc2C)n1Cc1ccc(-c2ccccc2-c2nn[nH]n2)cc1`, the activity change, negative = inhibition was 2.42% (inactive) and 2.73% (inactive). For the compound `N#CC(Cc1ccc(O)cc1)c1ccc(O)cc1` (centres undefined), the activity change, negative = inhibition was 6.16% (inactive) and 5.25% (inactive). Under `CCOc1cc(/C=C(/C#N)C(N)=O)cc(CSc2ccccc2)c1O` stands 32.6% (inactive); under `C[C@]12CCC3c4ccc(OC(=O)c5ccccc5)cc4CCC3C1CC[C@@H]2O` (some centres undefined), -85.4% (active); under `CC[C@H](CO)Nc1nc(NCc2ccccc2)c2ncn(C(C)C)c2n1`, -9.71% (inactive). Under `O=C(O)C(=O)O.O=C(O)C(=O)O.O=C(O)C(=O)O.[Bi].[Bi]` stands 12.7% (inactive); under `Nc1nc2c(ncn2CCC(CO)CO)c(=O)[nH]1`, 11.1% (inactive); under `Cn1cc(C(F)(F)F)nc1-c1ccc(OCC(O)CNCCOc2ccc(O)c(C(N)=O)c2)cc1` (centres undefined), 1.01% (inactive). Under `CCN(CC)C(=O)c1cccc(C)c1` stands 17.6% (inactive) and -3.28% (inactive); under `O=c1[nH]c(=O)n([C@H]2CCCO2)cc1F`, -87.1% (active) and -73.6% (active).

Turning to `O=C1CC2(CCCC2)CC(=O)N1CCCCNCC1COc2ccccc2O1` (centres undefined), the activity change, negative = inhibition was 21% (inactive) and 7.16% (inactive). Under `CC(C)(CO)C(O)C(=O)NCCC(=O)NCCSSCCNC(=O)CCNC(=O)C(O)C(C)(C)CO` (centres undefined) stands 0.59% (inactive); under `COc1nccc(-c2c(-c3ccc(F)cc3)ncn2C2CCNCC2)n1`, -64.9% (inactive); under `CN1CCN(c2ccc3nc(-c4ccc5nc(-c6ccc(O)cc6)[nH]c5c4)[nH]c3c2)CC1`, -23.1% (inactive). `O=C1C(Cl)=C(NCCN2CCOCC2)C(=O)c2ncccc21`: the activity change, negative = inhibition is -78.2% (active). With `COc1ccc(-c2cc(=O)c3c(OC)c(OC)c(OC)cc3o2)cc1OC` the figure was -3.44% (inactive). With `CN1CCC(Nc2ncc3ncnc(Nc4ccc(F)c(Cl)c4)c3n2)CC1` the figure was 7.3% (inactive); with `O=C(c1ccc(OCCCc2cnc[nH]2)cc1)C1CC1`, 31.1% (inactive). With `CC[C@H](C)[C@H]1O[C@]2(CC[C@@H]1C)C[C@@H]1C[C@@H](C/C=C(\C)[C@@H](O[C@H]3C[C@H](OC)[C@@H](O[C@H]4C[C@H](OC)[C@@H](O)[C@H](C)O4)[C@H](C)O3)[C@@H](C)/C=C/C=C3\CO[C@@H]4[C@H](O)C(C)=C[C@@H](C(=O)O1)[C@]34O)O2` the figure was -65% (inactive) and -79.5% (active). For the compound `COc1cccc(Nc2ncnn3ccc(CN4CC[C@@H](N)[C@H](O)C4)c23)c1`, the activity change, negative = inhibition was -86.2% (active). Under `CC(=O)S[C@@H]1CC2=CC(=O)CC[C@]2(C)[C@H]2CC[C@@]3(C)[C@@H](CC[C@@]34CCC(=O)O4)[C@H]12` stands -13.5% (inactive) and -2.91% (inactive); under `O=C(O)[C@H](O)[C@H](O)[C@@H](O)[C@H](O)[C@H](O)CO`, 15.3% (inactive) and -2.15% (inactive). With `CC1(C)CC[C@]2(C(=O)O)CC[C@]3(C)C(=CC[C@@H]4[C@@]5(C)CC[C@H](O)C(C)(C)[C@@H]5CC[C@]43C)[C@@H]2C1` the figure was -38.2% (inactive) and 16.6% (inactive).

On to `O=C1NCc2c1c1c3ccccc3[nH]c1c1[nH]c3ccccc3c21`, for which the activity change, negative = inhibition was 2.85% (inactive). Under `Nc1nnnn1-c1ccccc1` stands 6.66% (inactive); under `OC[C@H]1O[C@H](O)C[C@@H](O)[C@@H]1O`, -36.7% (inactive). Regarding `CC(C)(C)C(=O)OCOP(=O)(COCCn1cnc2c(N)ncnc21)OCOC(=O)C(C)(C)C`, the activity change, negative = inhibition is -84.5% (active) and -86.9% (active). Under `Cc1noc(-c2ccc(CSCCC(=O)O)cc2)c1NC(=O)OC(C)c1ccccc1Cl` (centres undefined) stands 13.3% (inactive); under `O=C1N[C@@H]2[C@@H](O)[C@@H](O)[C@H](O)[C@@H](CO)N2C1=O`, 11.7% (inactive). With `CC(=O)[C@@]12O[C@](C)(c3ccccc3)O[C@@H]1CC1C3CCC4=CC(=O)CC[C@]4(C)C3CC[C@@]12C` (some centres undefined) the figure was -11.3% (inactive); with `c1ccc(CNc2nc(NCc3ccccc3)c3ccccc3n2)cc1`, -83.6% (active); with `C[C@@H]1O[C@@]2(CS1)CN1CCC2CC1` (racemic), 6.56% (inactive). With `COc1ccc2cc(-c3cc(-c4cc(Cl)cc(Cl)c4)nn3[C@@H](C)c3ccc(C(=O)NCCC(=O)O)cc3)ccc2c1`, the activity change, negative = inhibition is -64.1% (inactive). For the compound `CCN(CC)CCCC(C)Nc1nc(C)cc(Nc2ccc3nc(C)cc(N)c3c2)n1` (centres undefined), the activity change, negative = inhibition was -14.9% (inactive).

Consider `O=C(O)c1cc(=O)c2ccccc2[nH]1`, for which the activity change, negative = inhibition is 7.07% (inactive). As for `CCCC(CCC)C(=O)Nc1ccn([C@@H]2O[C@H](CO)[C@@H](O)C2(F)F)c(=O)n1`, the activity change, negative = inhibition was -1.71% (inactive).

Turning to `C[C@]12C[C@H](O)[C@H]3[C@@H](CCC4=CC(=O)CC[C@@]43C)[C@@H]1CC[C@@H]2C(=O)CO`, the activity change, negative = inhibition was 1.69% (inactive). On to `NC(=O)C(c1ccccc1)(c1ccc(F)cc1)c1ccc(F)cc1`, for which the activity change, negative = inhibition was 1.76% (inactive).

As for `NC1CCN(c2cccc(Cl)n2)CC1`, the activity change, negative = inhibition was 10.9% (inactive) and -8.3% (inactive). With `COc1ccc2c(c1)c(C1=C(c3c[nH]c4ccccc34)C(=O)NC1=O)cn2CCCN(C)C` the figure was -36.9% (inactive); with `OCCN1CCN(CCCN2c3ccccc3Sc3ccc(Cl)cc32)CC1`, -81% (active). Take `CNC(=O)c1ccccc1Nc1cc(Nc2ccc(N3CCOCC3)cc2OC)ncc1C(F)(F)F`: the activity change, negative = inhibition was -46.5% (inactive). `O=C(O)CCc1cc(C(=O)c2ccc(OC3CCCC3)cc2O)ccc1OCc1ccc2c(=O)[nH]oc2c1`: the activity change, negative = inhibition is 6.19% (inactive). As for `CO[C@H]1C=CO[C@@]2(C)Oc3c(C)c(O)c4c(O)c(c(/C=N/N5CCN(C)CC5)c(O)c4c3C2=O)NC(=O)/C(C)=C\C=C/C(C)[C@H](O)[C@@H](C)[C@@H](O)[C@@H](C)[C@@H](OC(C)=O)[C@@H]1C` (some centres undefined), the activity change, negative = inhibition was -14.4% (inactive) and 12.2% (inactive). With `COC(=O)c1cc(Cl)ccc1OC` the figure was 1.3% (inactive); with `CC(C)(C)C1CCC(CC2C(=O)C(=O)c3ccccc3C2=O)CC1` (centres undefined), -75.1% (active). With `Cc1cc(=O)c2c(O)c3c(O)cc(O)c4c5c(O)cc(O)c6c(O)c7c(=O)cc(C)c8c1c2c(c34)c(c65)c78` the figure was -7.43% (inactive); with `CCOC(=O)c1c(C)[nH]c2ccc3c(c12)CN1CCc2cc(OC)ccc2C1O3` (centres undefined), 5.91% (inactive); with `CCC(=O)O[C@@H](OP(=O)(CCCCc1ccccc1)CC(=O)N1C[C@H](C2CCCCC2)C[C@H]1C(=O)O)C(C)C` (some centres undefined), 11.7% (inactive). With `O=C(NO)c1cnc(N2CCN(S(=O)(=O)c3ccc4ccccc4c3)CC2)nc1` the figure was -82.9% (active); with `O=C(NCCN1CCOCC1)c1ccc(Cl)cc1`, -0.363% (inactive); with `CN1CCN(C2Cc3ccccc3Sc3ccc(Cl)cc32)CC1` (centres undefined), 7.98% (inactive). Turning to `Cc1onc(-c2ccccc2)c1C(=O)NC1C(=O)N2[C@@H]1SC(C)(C)[C@@H]2C(=O)O` (some centres undefined), the activity change, negative = inhibition is 8.03% (inactive).

For the compound `c1ccc(CNc2ncnc3ccccc23)cc1`, the activity change, negative = inhibition is -3.07% (inactive). Turning to `CC(=O)c1c(O)c(C)c(O)c2c1OC1=CC(=O)C(C(C)=O)C(=O)[C@@]12C` (some centres undefined), the activity change, negative = inhibition was 16.8% (inactive). On to `COC(=O)C[C@](O)(CCCC(C)(C)O)C(=O)O[C@@H]1C(OC)=C[C@]23CCCN2CCc2cc4c(cc2[C@H]13)OCO4`, for which the activity change, negative = inhibition was -83.4% (active) and -83.9% (active) and -85.7% (active).

Turning to `CCC(=O)N1CCN(c2ccc(-n3c(=O)ccc4cnc5ccc(-c6cnc7ccccc7c6)cc5c43)cc2C(F)(F)F)CC1`, the activity change, negative = inhibition is -56% (inactive). As for `CC(=O)N1CCN(c2ccc(OCC3CO[C@](Cn4ccnc4)(c4ccc(Cl)cc4Cl)O3)cc2)CC1` (some centres undefined), the activity change, negative = inhibition is -58.1% (inactive). Under `CON=C1C[C@]2(C[C@@H]3C[C@@H](C/C=C(\C)C[C@@H](C)/C=C/C=C4\CO[C@@H]5[C@H](O)C(C)=C[C@@H](C(=O)O3)[C@]45O)O2)O[C@H](/C(C)=C/C(C)C)[C@H]1C` stands -67.7% (inactive); under `O=C(CO)C(O)C(O)C(O)CO` (centres undefined), 2.77% (inactive). With `CN[C@@H]1C[C@H]2O[C@@](C)([C@@H]1OC)n1c3ccccc3c3c4c(c5c6ccccc6n2c5c31)C(=O)N[C@H]4O` the figure was -88.9% (active); with `CC1=C(/C=C/C(=C/C=C/C(C)=C/C(=O)O)c2ccc(C)cc2)C(C)(C)CCC1`, 20.2% (inactive); with `COc1ccc2c3c1OC1CC(O)C=CC31CCN(C)C2` (centres undefined), 4.76% (inactive). With `CC(C)c1cc(C(=O)N2Cc3ccc(CN4CCN(C)CC4)cc3C2)c(O)cc1O` the figure was -63.5% (inactive); with `c1ccc(Oc2nc(NC3CCCCC3)c3[nH]cnc3n2)cc1`, -6.74% (inactive). Take `Cc1ccc([N+](=O)[O-])cc1S(=O)(=O)N(C)C`: the activity change, negative = inhibition is 16.2% (inactive) and 6.9% (inactive).

Take `O=C(Nc1ccc([N+](=O)[O-])cc1Cl)c1cc(Cl)ccc1O`: the activity change, negative = inhibition is -93% (active) and 4.01% (inactive).

The values above are taken from PubChem BioAssay AID1259421 (Broad Institute, 2018).
